# In ChEMBL document CHEMBL1961873, “Compounds: GSK PKIS; Assays: Nanosyn kinase panel” (2012):
# Experiments:
# [1] = molecular target: T1, Muscle, skeletal receptor tyrosine-protein kinase (Homo sapiens) (UniProt O15146); details: at 1 µM;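 note: reported value is the mean percent inhibition of MuSK kinase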
# T1 sequence (whole entry): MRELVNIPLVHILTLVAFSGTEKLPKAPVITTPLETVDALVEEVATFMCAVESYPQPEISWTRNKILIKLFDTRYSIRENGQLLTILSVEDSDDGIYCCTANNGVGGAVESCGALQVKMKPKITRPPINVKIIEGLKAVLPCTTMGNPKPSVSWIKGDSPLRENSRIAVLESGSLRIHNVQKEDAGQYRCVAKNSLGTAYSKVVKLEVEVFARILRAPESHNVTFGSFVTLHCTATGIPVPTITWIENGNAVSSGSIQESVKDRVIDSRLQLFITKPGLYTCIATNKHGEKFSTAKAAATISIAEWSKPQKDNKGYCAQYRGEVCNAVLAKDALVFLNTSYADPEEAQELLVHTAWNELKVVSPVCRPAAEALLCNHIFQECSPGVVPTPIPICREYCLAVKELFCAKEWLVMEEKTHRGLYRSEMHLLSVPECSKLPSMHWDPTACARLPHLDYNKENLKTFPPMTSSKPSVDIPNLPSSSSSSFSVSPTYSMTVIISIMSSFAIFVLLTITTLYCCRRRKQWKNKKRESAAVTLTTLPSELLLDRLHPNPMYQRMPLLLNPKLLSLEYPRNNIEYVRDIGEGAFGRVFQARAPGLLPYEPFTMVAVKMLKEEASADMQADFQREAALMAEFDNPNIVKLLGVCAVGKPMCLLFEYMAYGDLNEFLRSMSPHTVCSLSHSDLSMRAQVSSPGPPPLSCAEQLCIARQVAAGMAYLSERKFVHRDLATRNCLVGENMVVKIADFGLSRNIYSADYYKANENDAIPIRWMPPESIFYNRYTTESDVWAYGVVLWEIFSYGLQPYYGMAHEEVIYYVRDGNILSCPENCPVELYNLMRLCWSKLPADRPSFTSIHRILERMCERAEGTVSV
# [2] = molecular target: Platelet-derived growth factor receptor alpha (Homo sapiens) (UniProt P16234); details: at 0.1 µM
# [3] = molecular target: Platelet-derived growth factor receptor alpha (Homo sapiens) (UniProt P16234); details: at 1 µM
# [4] = test system: Platelet-derived growth factor receptor alpha (Homo sapiens), P16234 [D842V]; details: at 0.1 µM
# [5] = test system: Platelet-derived growth factor receptor alpha (Homo sapiens), P16234 [D842V]; details: at 1 µM
# [6] = test system: Platelet-derived growth factor receptor alpha (Homo sapiens), P16234 [T674I]; details: at 0.1 µM
# [7] = test system: Platelet-derived growth factor receptor alpha (Homo sapiens), P16234 [T674I]; details: at 1 µM
# [8] = test system: Platelet-derived growth factor receptor alpha (Homo sapiens), P16234 [V561D]; details: at 0.1 µM
# [9] = test system: Platelet-derived growth factor receptor alpha (Homo sapiens), P16234 [V561D]; details: at 1 µM
# [10] = molecular target: Platelet-derived growth factor receptor beta (Homo sapiens) (UniProt P09619); details: at 0.1 µM
# [11] = molecular target: Platelet-derived growth factor receptor beta (Homo sapiens) (UniProt P09619); details: at 1 µM
# [12] = molecular target: Tyrosine-protein kinase FRK (Homo sapiens) (UniProt P42685); details: at 0.1 µM
# [13] = molecular target: Tyrosine-protein kinase FRK (Homo sapiens) (UniProt P42685); details: at 1 µM
# [14] = molecular target: Protein-tyrosine kinase 2-beta (Homo sapiens) (UniProt Q14289); details: at 0.1 µM
# [15] = molecular target: Protein-tyrosine kinase 2-beta (Homo sapiens) (UniProt Q14289); details: at 1 µM
# [16] = molecular target: Proto-oncogene tyrosine-protein kinase receptor Ret (Homo sapiens) (UniProt P07949); details: at 0.1 µM
# [17] = molecular target: Proto-oncogene tyrosine-protein kinase receptor Ret (Homo sapiens) (UniProt P07949); details: at 1 µM
# [18] = test system: Proto-oncogene tyrosine-protein kinase receptor Ret (Homo sapiens), P07949 [V804L]; details: at 0.1 µM
# [19] = test system: Proto-oncogene tyrosine-protein kinase receptor Ret (Homo sapiens), P07949 [V804L]; details: at 1 µM
# [20] = test system: Proto-oncogene tyrosine-protein kinase receptor Ret (Homo sapiens), P07949 [Y791F]; details: at 0.1 µM
# Sequence of Platelet-derived growth factor receptor alpha (Homo sapiens), P16234 [T674I] (P16234 whole entry T674I): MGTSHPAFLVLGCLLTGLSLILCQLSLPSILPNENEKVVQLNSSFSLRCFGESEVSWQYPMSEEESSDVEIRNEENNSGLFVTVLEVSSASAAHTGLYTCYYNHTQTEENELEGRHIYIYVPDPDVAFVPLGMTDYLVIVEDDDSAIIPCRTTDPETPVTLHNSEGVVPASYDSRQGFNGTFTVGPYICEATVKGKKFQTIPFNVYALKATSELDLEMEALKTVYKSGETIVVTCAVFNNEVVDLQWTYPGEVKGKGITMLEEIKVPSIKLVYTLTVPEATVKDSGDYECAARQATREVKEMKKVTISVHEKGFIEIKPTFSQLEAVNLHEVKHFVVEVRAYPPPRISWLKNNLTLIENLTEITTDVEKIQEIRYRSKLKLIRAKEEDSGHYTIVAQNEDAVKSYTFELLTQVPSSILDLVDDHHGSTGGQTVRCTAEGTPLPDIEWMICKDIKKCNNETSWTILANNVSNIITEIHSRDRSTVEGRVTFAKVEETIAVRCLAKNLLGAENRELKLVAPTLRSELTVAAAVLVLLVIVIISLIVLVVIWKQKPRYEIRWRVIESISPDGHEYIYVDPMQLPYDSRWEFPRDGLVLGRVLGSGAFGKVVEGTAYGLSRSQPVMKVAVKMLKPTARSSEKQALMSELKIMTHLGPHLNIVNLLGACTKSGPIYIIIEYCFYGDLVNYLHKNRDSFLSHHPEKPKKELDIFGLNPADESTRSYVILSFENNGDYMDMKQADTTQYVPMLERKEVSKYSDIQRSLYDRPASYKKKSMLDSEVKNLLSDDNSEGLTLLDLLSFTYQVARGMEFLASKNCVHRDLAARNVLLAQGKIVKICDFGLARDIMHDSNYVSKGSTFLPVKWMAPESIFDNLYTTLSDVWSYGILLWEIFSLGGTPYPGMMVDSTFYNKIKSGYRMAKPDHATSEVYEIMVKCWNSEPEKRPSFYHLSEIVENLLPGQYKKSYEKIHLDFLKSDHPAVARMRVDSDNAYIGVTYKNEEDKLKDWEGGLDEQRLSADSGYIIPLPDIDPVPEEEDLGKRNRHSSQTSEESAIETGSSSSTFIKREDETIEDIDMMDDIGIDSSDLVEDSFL
# Sequence of Proto-oncogene tyrosine-protein kinase receptor Ret (Homo sapiens) (P07949 whole entry): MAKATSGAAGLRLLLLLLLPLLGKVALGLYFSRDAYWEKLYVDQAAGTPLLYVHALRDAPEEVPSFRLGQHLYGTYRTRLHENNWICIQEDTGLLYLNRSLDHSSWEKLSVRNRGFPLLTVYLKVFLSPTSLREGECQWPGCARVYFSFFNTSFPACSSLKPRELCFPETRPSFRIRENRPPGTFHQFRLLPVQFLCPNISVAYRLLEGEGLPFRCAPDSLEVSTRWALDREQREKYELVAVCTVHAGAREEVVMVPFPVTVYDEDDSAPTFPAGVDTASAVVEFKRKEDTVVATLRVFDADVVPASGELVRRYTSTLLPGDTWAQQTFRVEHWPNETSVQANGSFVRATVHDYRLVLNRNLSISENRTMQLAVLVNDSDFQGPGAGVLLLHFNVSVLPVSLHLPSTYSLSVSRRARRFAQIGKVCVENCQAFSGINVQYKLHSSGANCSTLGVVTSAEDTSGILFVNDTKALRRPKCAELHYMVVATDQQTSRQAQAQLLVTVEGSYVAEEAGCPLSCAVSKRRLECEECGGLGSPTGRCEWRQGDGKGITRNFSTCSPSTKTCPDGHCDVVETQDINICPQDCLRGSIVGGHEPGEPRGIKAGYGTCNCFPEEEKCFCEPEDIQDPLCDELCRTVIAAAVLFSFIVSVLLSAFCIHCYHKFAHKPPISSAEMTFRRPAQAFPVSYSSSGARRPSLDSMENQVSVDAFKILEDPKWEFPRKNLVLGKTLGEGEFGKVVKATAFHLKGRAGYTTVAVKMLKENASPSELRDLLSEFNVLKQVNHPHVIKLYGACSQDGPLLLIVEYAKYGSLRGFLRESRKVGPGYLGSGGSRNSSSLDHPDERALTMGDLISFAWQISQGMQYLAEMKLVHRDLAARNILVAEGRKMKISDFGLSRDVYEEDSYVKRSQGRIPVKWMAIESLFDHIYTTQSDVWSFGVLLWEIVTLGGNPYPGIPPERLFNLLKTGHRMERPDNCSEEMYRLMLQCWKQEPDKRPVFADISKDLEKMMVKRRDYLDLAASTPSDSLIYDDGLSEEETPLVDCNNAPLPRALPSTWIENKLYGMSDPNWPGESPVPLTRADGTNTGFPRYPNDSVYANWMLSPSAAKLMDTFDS
# Sequence of Proto-oncogene tyrosine-protein kinase receptor Ret (Homo sapiens), P07949 [V804L] (P07949 whole entry V804L): as the sequence (P07949 whole entry) above, with V804L counted along it
# Sequence of Platelet-derived growth factor receptor alpha (Homo sapiens), P16234 [D842V] (P16234 whole entry D842V): as the sequence (P16234 whole entry T674I) above, with I674T, D842V counted along it
# Sequence of Tyrosine-protein kinase FRK (Homo sapiens) (P42685 whole entry): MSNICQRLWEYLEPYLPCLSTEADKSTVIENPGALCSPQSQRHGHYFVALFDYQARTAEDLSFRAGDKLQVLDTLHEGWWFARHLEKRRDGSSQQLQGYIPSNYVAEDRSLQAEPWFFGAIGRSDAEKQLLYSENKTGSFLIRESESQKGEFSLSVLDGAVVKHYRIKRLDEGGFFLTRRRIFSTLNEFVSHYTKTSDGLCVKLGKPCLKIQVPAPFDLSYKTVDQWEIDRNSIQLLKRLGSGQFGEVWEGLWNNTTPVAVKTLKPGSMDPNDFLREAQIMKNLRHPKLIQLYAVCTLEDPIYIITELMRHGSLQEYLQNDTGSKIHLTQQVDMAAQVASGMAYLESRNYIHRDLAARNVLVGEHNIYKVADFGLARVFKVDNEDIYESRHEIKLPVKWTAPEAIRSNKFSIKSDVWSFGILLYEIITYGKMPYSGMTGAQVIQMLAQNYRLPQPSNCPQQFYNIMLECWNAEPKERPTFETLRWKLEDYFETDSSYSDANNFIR
SMILES,inhibition [1] [%],inhibition [2] [%],inhibition [3] [%],inhibition [4] [%],inhibition [5] [%],inhibition [6] [%],inhibition [7] [%],inhibition [8] [%],inhibition [9] [%],inhibition [10] [%],inhibition [11] [%],inhibition [12] [%],inhibition [13] [%],inhibition [14] [%],inhibition [15] [%],inhibition [16] [%],inhibition [17] [%],inhibition [18] [%],inhibition [19] [%],inhibition [20] [%]
COc1ccc2ncnc(Nc3ccc(OCc4ccccc4)cc3)c2c1,1.74,4.33,12.2,0.76,1.54,2.64,4.95,1.76,4.16,0.54,7.02,0.42,0.42,-1.91,5.66,3.22,5.23,0.54,7.26,4.16
Cc1cc(O)cc(C)c1/C=C/c1cncc(C(=O)N(C)C)c1,8.5,11.8,13.3,3.51,3.16,8.15,1.18,1.47,5.39,5.76,10,-0.14,1.73,5.04,3.05,8.48,11.8,6.64,9.06,8.23
Cc1ccc(C(=O)NC2CC2)cc1-c1ccc2[nH]ncc2c1,2.51,2.1,13.4,1.95,4.58,1.44,2.76,3.49,13.8,1.82,6.94,-2.56,-4.36,-4.62,-8.03,-2.17,-0.48,-1.65,0.72,-3.09
CN1CCN(C(=O)c2ccc(NC(=O)Nc3ccc(N(C)c4ccnc(Nc5ccc(CS(C)(=O)=O)cc5)n4)cc3)cc2)CC1,38.9,59.9,77.5,7.23,46.1,67.2,85.5,75.2,94.1,60.3,79.3,1.47,4.04,29.2,88.6,38.8,76.8,27.2,67.1,60.7
N#Cc1cccc(Nc2nccc(-c3cnn4ncccc34)n2)c1,24.6,16.3,52.5,10.5,48.8,15.7,60.5,23.3,59.9,27.2,65.1,5.2,16,21.6,71,8.71,37.4,6.87,43.8,7.91
Cc1ccc2c(-c3ccnc(Nc4ccc5c(c4)OCCO5)n3)c(-c3ccc(C(F)(F)F)cc3)nn2n1,-5.36,3.02,9.11,2.16,3.64,2.93,2.96,1.97,4.53,2.08,4.63,-1.35,-0.65,-0.75,2.42,-1.02,3.09,0.74,1.64,1.62
NS(=O)(=O)c1ccc(-c2cc3ccncc3cc2OCc2ccccc2)cc1,0.07,8.15,13.2,0.32,4.83,3.46,9.33,3.67,6.32,3.66,8.53,2,1.07,7.81,13.4,2.04,8.69,2.23,5.47,5.72
Cc1ccc2c(c1)/C(=N/Nc1ccc(S(N)(=O)=O)cc1)C(=O)N2,16.2,12.2,37.7,2.85,13.1,11.5,70.2,21.8,52.3,8.12,31.7,-0.61,0.7,1.76,0.28,3.85,18.8,7.64,35.4,8.06
CCn1c(-c2nonc2N)nc2ccc(F)cc21,3.46,9.43,8.14,3.01,3.62,8.13,10.2,5.36,2.86,5.06,4.28,2.61,1.89,,,6.24,5.07,3.33,15.8,6.33
COc1cccc(-n2nc(C)c3c(N/N=C(\C)c4ccncc4)ncnc32)c1,0.36,1.29,7.93,-0.18,1.8,1.42,4.43,0.1,0.01,3.11,5.79,0.1,-0.17,1.44,8.6,-0.76,0.88,1.04,1.23,2.73
CCCN1CCCC(c2ccc(Nc3nc(Nc4cc(F)ccc4C(N)=O)c4cc[nH]c4n3)c(OC)c2)C1 (configuration not stated),12.2,10.1,38.3,8.12,39.9,5.49,8.24,6.86,33.1,6.16,32.2,7.2,20.5,96,97.7,8.63,20.9,10.1,41.6,8.67
COc1ccc(-c2nn3ncccc3c2-c2ccnc(Nc3cccc(C(F)(F)F)c3)n2)cc1,1.14,1,5.9,1.64,3.19,2.26,5.13,1.12,5.31,-0.23,5.95,1.12,2.91,6.13,6.4,2.63,,2.06,3.74,3.38
CCS(=O)(=O)c1ccc(OC)c(Nc2ncc(-c3cccc(OC)c3)o2)c1,,23.5,58.4,10.9,55.3,4.09,10.2,19.6,68.7,43.7,74.8,4.05,26.9,6.52,10.9,21.9,68.5,7.11,44.1,22.6
N#Cc1c(NC(=O)c2ccccc2F)sc2c1CCCC2,1.48,1.47,5.27,1.43,3.35,1.66,4.03,2.72,3.24,1.07,3.62,-0.85,-1.09,,-8.67,-2,3.21,0.24,2.29,-0.3
Cc1ccc(NC(=O)CC2CC2)cc1-c1ccc(C(=O)NCC2CC2)cc1,5.33,8.04,13.8,2.79,4.37,3.52,9.3,4.68,5.09,4.05,8.86,2.5,2.58,5.55,9.67,4.79,9.25,2.68,10,7.7
CN(C)c1cc2c(Nc3ccc4c(cnn4Cc4ccccc4)c3)ncnc2cn1,1.56,0,8.21,0.65,4.51,3.93,8.69,0.81,6.19,-1,7.75,1.92,2.5,4.48,5.1,1.87,13.6,3.56,0.35,5.78
[O-][S+]1CCN(Cc2ccc(-c3ccc4ncnc(Nc5ccc(OCc6ccccc6)c(Cl)c5)c4c3)o2)CC1,1.01,6.03,11.8,0.45,1.95,3.64,7.9,3.07,6.09,3.07,4.43,0.22,1.48,6.05,1.47,3.12,3.49,2.69,3.13,4.06
CC(C)c1ccc2c(c1)NC(=O)/C2=N/Nc1ccc(S(N)(=O)=O)cc1,3.81,6.3,34.2,1.62,17.2,6.18,48.9,21.5,52.3,4.34,29.8,-0.9,2.77,,,8.25,34,1.58,6.41,4.75
COc1cc2ncnc(Nc3ccc4c(cnn4Cc4ccccc4)c3)c2cc1OC,2.89,9.97,36.9,4,7.42,4.73,17,6.36,23.3,3.39,6.26,1.94,6.16,6.05,9.57,8.77,28.6,3.73,9.3,9.71
Nc1nccc(-c2c(-c3ccc(F)cc3)ncn2CCCN2CCOCC2)n1,3.99,4.62,14.7,1.96,6.03,6.08,7.81,3.07,8.56,3.65,11.8,1.5,1.08,9.24,8.65,4.75,5.26,1.67,4.72,2.28
C[C@@H](Oc1cc(-n2cnc3ccc(OCC4CCN(C)CC4)cc32)sc1C(N)=O)c1ccccc1C(F)(F)F,76,25.1,69.4,18.1,65.6,4.88,46,17.7,66.2,56.3,81.5,-0.4,0.5,-2.32,6.22,2.63,11.6,2.09,18.5,1.2
COc1cc(Nc2nccc(-c3cnn4ncccc34)n2)cc(OC)c1,42.5,19.5,61.9,12.6,60.8,29,91.9,37.5,75.2,40.2,84.5,1.76,5.05,38.9,95.9,9.58,25.4,6.17,33.5,4.62
CN(C)CCCn1c(-c2nonc2N)nc2cnccc21,4.01,6.93,8.22,2.47,3.67,4.13,7.54,1.59,4.37,5.05,11.6,2.2,1.55,9.44,4.55,7.25,8.04,1.93,2.02,2.47
Cc1cc(Cl)cc2c1NC(=O)C2=NNc1ccc(S(N)(=O)=O)cc1,0.5,5.26,20.5,4.17,9.86,6.4,9.82,9.46,25.8,2.83,6.52,1.54,3.32,,,2.45,-0.28,3.83,7.51,-0.41
FC(F)(F)c1ccc(-c2nn3ncccc3c2-c2ccnc(Nc3ccc4c(c3)OCCO4)n2)cc1,15,9.5,19.5,1.06,5.73,,5.8,6.7,11.7,9.78,17.4,1.38,2.35,2.83,1.96,8.08,29.2,9.12,14.3,8.67
O=C1Nc2ccc(-c3cccnc3)cc2C1=Cc1cc(Br)c(O)c(Br)c1,5.67,10.2,20.2,4.65,12.5,5.16,5.71,5.57,23.6,1.45,,1.84,5.49,9.77,9.16,-0.83,7.95,2.79,16.2,8.02
NS(=O)(=O)c1cccc(-c2cc3ccncc3cc2OCc2ccccc2)c1,4.58,13.6,17.2,2.28,4.36,14.8,6.72,2.61,9.52,7.66,11.8,3.66,1.68,,,6.15,14.3,6.02,14.3,12.6
